We go through 28 compounds from PubChem BioAssay (NCI).

About 83,000 compounds went through this panel and 20% of them were active in at least one assay; those are over-represented in the sample as a whole.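 For each line, cells grew in 96-well plates with the test compound present at a single concentration for 48 hours.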 A number with no mark means an inactive call. Calls of active or inactive are those of the source. How the source made its calls: active means growth percent below 10; inactive means the rest.

The assay concerns HL-60(TB) leukemia. Kind of assay: NCI-60 one-dose screen, 48 h (100 = growth as untreated, 0 = no growth, -100 = all killed). To be noted: 10 µM unless noted.
For `O=C(N=c1n(-c2ccccc2)nc2n1CCN2C1=NCCN1C(=O)c1ccc(Cl)cc1)c1ccc(Cl)cc1`, the growth was 51.2%.

`CCOc1cccc(/C=N/NC(=O)c2cccc(Nc3ccnc(C(F)(F)F)c3)c2)c1O`: the growth was 14.1%.

With `COC(=O)/C(=C\c1ccc(OC)cc1)C(=O)N1c2ccccc2Sc2ccccc21`, the growth is 16.5%.

As for `O=[N+]([O-])c1ccc(C(Br)c2ccc([N+](=O)[O-])cc2)cc1`, the growth was 57.6%.

Turning to `CN1CCN(c2cc3c(cc2F)c(=O)c(C(=O)O)cn3-c2ccc(F)cc2)CC1`, the growth is 99.3%.

With `Cc1cccc(Cl)c1NC(=O)c1ccc2nc(NC(=O)NC3CCN(C)CC3)sc2c1`, the growth is 123%.

Regarding `CN1CCN(c2nc(-c3csc(-c4cccs4)n3)cc3ccccc23)CC1`, the growth is 34.4%.

`Nc1nc(Nc2ccccc2SSc2ccccc2Nc2nc(N)nc(C(Cl)(Cl)Cl)n2)nc(C(Cl)(Cl)Cl)n1`: the growth is 11.5%.

For `O=C(Nc1c2ccccc2nc2ccccc12)c1ccccc1CN1C(=O)c2ccccc2C1=O`, the growth was 38.9%.

`CNC(=O)c1cc(Oc2ccc3nc(Nc4cc(Cl)cc(Cl)c4)ccc3c2)ccn1`: the growth is 47.6%.

In the case of `COc1cc(-c2nc3sc(C)cn3c2/C=C2\C(=O)Nc3ccccc32)c(Br)c(OC)c1OC`, the growth is -7.35% (active).

With `Nc1c(C(=O)c2ccccc2)nnc2ncnn12`, the growth was 105%.

For `Nc1nc2c(c3ncccc13)C(c1cccc(Cl)c1)Cc1ncccc1-2` (stereo not drawn), the growth was -6.22% (active).

As for `N=c1ccn2c(n1)OC1C(O)C(CO)OC12` (stereo not drawn), the growth is 106%.

In the case of `NNC(=S)N1N=C(c2cc3ccccc3o2)CC1c1c[nH]c2ccccc12` (stereo not drawn), the growth was 21.7%.

For the compound `COC(=O)C1(C)Cc2cc(OC(C)=O)c(OC(C)=O)cc2N1` (stereo not drawn), the growth is 19.8%.

In the case of `COc1ccccc1N1C(=O)/C(=C/C2=Cc3ccccc3OC2)SC1=S`, the growth is 92.9%.

Take `NC(N)=N/N=C(/c1ccccc1)c1ccccc1F`: the growth was -47% (active).

As for `CC(C)(O)c1cccc(F)c1`, the growth is 70.7%.

In the case of `CN1CCN(c2ccc(Nc3ncc(Cl)c(NC[C@@H]4CCCO4)n3)cc2)CC1`, the growth was -6.65% (active).

In the case of `c1ccc2[nH]c(-c3ccc(Nc4nc(N5CCCC5)nc5[nH]ncc45)cc3)nc2c1`, the growth was -32.8% (active).

Regarding `C[C@H](NC(=O)c1c(N)nn2cccnc12)c1cc2cccc(C#Cc3cnn(C)c3)c2c(=O)n1-c1ccccc1`, the growth was -18.2% (active).

For the compound `COc1cc(CNCCCN2C(=O)c3ccc4c5c(ccc(c35)C2=O)C(=O)N(CCCNCc2cc(OC)c(OC)c(OC)c2)C4=O)cc(OC)c1OC`, the growth is -35.8% (active).

In the case of `Cc1ccc(O)c(NC(=O)c2cccc(Nc3ccnc(C(F)(F)F)c3)c2)c1`, the growth was -11.8% (active).

For `NS(=O)(=O)c1ccc(-n2nc(C(=O)N/N=C\c3ccc(F)cc3)cc2-c2ccc(Cl)cc2)cc1`, the growth was 121%.

Regarding `COc1ccc(/C=C(\C#N)c2cc3ccccc3[nH]2)cc1`, the growth was 14.8%.

With `N#Cc1ccc(C(F)(F)F)nc1N1CCC(C(=O)Nc2ccc(Cl)cc2)CC1`, the growth is 70%.

With `Oc1ccc(/C=C/c2ccccc2)cc1`, the growth was 34.1%.
